# Compound activity deposited in PubChem BioAssay by National Center for Advancing Translational Sciences (NCATS).
# Most compounds without a hit are left out; they make up all but 7.8% or so of the library.
# HCMV antiviral: human cytomegalovirus inhibition. actives 4.5% (n = 410,000). activity change, negative = inhibition, % at 57.5 µM. HFF cells, HCMV-luciferase reporter, 72 h; hits give low values; in the data active means activity change below about -60%; inconclusive means no clear call, values can overlap the other calls; inactive means above about -39%
#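 After 16 h attachment at 37C, HFF cells received test compound and HCMV-luciferase (1 PFU/cell); reporter luminescence read 72 h later, data normalized against buffer-only and known inhibitor Salinomycin.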
# Lassa entry inh: Lassa virus entry inhibition; actives 1.2% (n = 300,000); Lassa virus pseudotype entry inhibition, cell reporter; Potency, µM (series often up to 37.9 µM), without a hit: at the top dose activity change, negative = inhibition, hits mostly inhibitors; calls by dose curve; tested in HEK293 cells; further: potency means the concentration at half of the fitted maximal effect; nearly all actives have a fitted effect of over 50% in size
# HCV inh: HCV inhibition. Huh7.5.1 HCVcc-Cre infection, luciferase reporter, 44 h. Potency, µM (doses to about 41.8 µM), without a hit: at the top dose activity change, negative = inhibition, actives largely listed as inhibitors. actives 3.4% (n = 340,000). AID 651820; active means well fitted inhibition curve with a large enough effect; inconclusive means small, poorly fitted or top-dose-only effect, or another doubt; inactive means no such curve, though single readings can be large or run the other way; further: potency means the concentration at half of the fitted maximal effect
#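 Whole-lifecycle infectious HCVcc-Cre system; cells 1,000/well, compound then virus (~0.5 moi) added 4 h after plating, 44 h culture. Luciferase read 15 sec following 15 min substrate incubation, room temp.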
# VACV mCherry inh: inhibitors of vaccinia virus infection (mCherry reporter signal); actives 0.63% (n = 310,000); Vaccinia virus mCherry reporter infection, fluorescence; Potency, µM (doses to about 36.5 µM), for inactives: at the top dose activity change, negative = inhibition, hits mostly inhibitors; calls by dose curve; tested in A549 cells; further: potency means the concentration at half of the fitted maximal effect; nearly all actives have a fitted effect of over 35% in size
# MARV entry inh: Marburg virus entry inhibition; AID 540276; actives 1.8% (n = 300,000); Potency, µM (doses to about 37.8 µM), for inactives: top-dose activity change, negative = inhibition, hits mostly inhibitors; Marburg virus pseudotyped entry inhibition, cell reporter; calls by dose curve; tested in HEK293 cells; further: potency means the concentration at half of the fitted maximal effect
# VACV Venus inh: vaccinia inhibition (Venus reporter); AID 720580; Vaccinia virus Venus reporter expression, fluorescence; Potency, µM (doses to about 36.5 µM), inactives show at the highest dose activity change, negative = inhibition, usual class: inhibitors; actives 0.46% (n = 330,000); calls by dose curve; tested in A549 cells; further: potency means the concentration at half of the fitted maximal effect; nearly all actives have a fitted effect of over 30% in size
# * marks the source's active call; other numbers are inactive results; i = inactive; u = inconclusive; x = not tested or not shown; ! = not confirmed by another sample; [ ] = another dose, or the depositor's remark. On the % scale 0 is the no-effect control and ±100 the full control effect.
SMILES,HCMV antiviral,Lassa entry inh,HCV inh,VACV mCherry inh,MARV entry inh,VACV Venus inh
Cc1ccc(-n2nc3c(SCCN4CCOCC4)nnc(C)c3c2C)cc1,u,11%,u,u,u,u
O=c1cc(-c2ccccc2)nc(SCc2nc(-c3ccccc3Cl)no2)[nH]1,0,16%[46.1 µM],x,-6%,x,-1%
O=C(Nc1ccc(O)cc1)c1cccc(Oc2ccc([N+](=O)[O-])cc2)c1,-33,u,11µM*,u,u,-16%
COc1ccccc1N1CCN(CC(O)COc2cc(C)cc(C)c2)CC1 (stereo not drawn),-23,u,x,-7%,u,-12%
Cc1cc(C(=O)NNc2ccc(Cl)cc2)no1,-35,-8%[46.1 µM],-5%,-23%,4.5µM*,-10%
CC(=O)Nc1cccc(NC(=O)CSc2nccn2Cc2ccco2)c1,-70*!,13%,-25%,-11%,14%,-5%
Cc1ncc2c(c1CNC(=O)c1ccsc1)CCN(C(=O)c1c(F)cccc1Cl)C2,x,x,x,33%,x,55%
N/C(=N\OC(=O)/C=C/c1ccccc1)c1ccccn1,8,-26%[46.1 µM],2%,i,7.9µM*,3%
CCCSc1ncc(Cl)c(C(=O)Nc2sc3c(c2C(=O)NCCCOC)CCCC3)n1,x,x,x,-26%,x,-26%
CCCc1cc(NCCCN2CCOCC2)n2c(nc3ccccc32)c1C#N,-60*,-1%,u,x,-10%,2%
Cc1ccc(CNC(=O)CN2C(=O)COc3ccccc32)cc1,-13,4%[46.1 µM],x,-7%,x,-7%
O=C1/C(=C/c2cccnc2)CC/C1=C\c1cccnc1,-99*,-3%[46.1 µM],2%,-5%,u,-10%
COc1ccc(C)cc1NC(=O)c1cc(S(=O)(=O)N2CCc3ccccc3C2)ccc1F,-36,16%[46.1 µM],x,-8%,x,-9%
CCOc1ccc2c(c1)sc(N)[n+]2Cc1cc(C)cc2cccnc12,-12,u,u,u,u,-25%
COc1cccc(C(=O)Nc2cccc(C(=O)OCc3cc(=O)n4c5c(sc4n3)CCCC5)c2)c1,-10,19%[46.1 µM],x,-14%,x,-13%
CN(C)S(=O)(=O)N1CCC(Oc2cccc(C(=O)N3CCCCCCC3)c2)CC1,x,11µM*,u,-19%,-1%,-18%
CN(/N=C/c1cc(Cl)cc(Cl)c1O)C(=S)NC(C)(C)C,61,x,u,x,x,x
Cc1ccc2c(CNCCc3ccccc3)c(C(=O)O)n(Cc3ccccc3C)c2c1,27,28%[46.1 µM],x,-25%,x,-23%
CC(=O)c1c(C)oc2c1C(=O)c1ccccc1C2=O,-72*,-11%,8.9µM*,-15%,-2%,-2%
CCOC(=O)CC1=C(C(=O)OCC)[C@H](c2ccc(OC)c(OC)c2)C(C#N)=C(N)O1,x,x,x,x,1%,x
Cc1ccc(-c2nc3ccccc3[nH]2)cc1NC(=O)c1ccc2c(c1)OCO2,-9,u,11µM*,-23%,5%,-19%
COc1ccccc1CNC(=O)CCn1cnc2ccccc2c1=O,8,8%[46.1 µM],x,i,x,4%
COc1ccc(/C=c2\sc3nc(=O)c(C)nn3c2=O)c(OC)c1,-62*,x,10%,i,x,-4%
Cc1ccc2nc(N(CCCN(C)C)C(=O)c3ccco3)sc2c1,-28,11%[46.1 µM],10µM*,-4%,x,3%
COc1ccc(CNCCc2c(C)[nH]c3ccc(OC(F)(F)F)cc23)c(OC)c1,-66*,u,18µM*,u,6.3µM*,-21%
SMILES,HCMV antiviral,Lassa entry inh,HCV inh,VACV mCherry inh,MARV entry inh,VACV Venus inh
C=C1C(=O)c2sccc2C(c2ccc(OC)c(OC)c2)C1COC(C)=O (stereo not drawn),-102*,7.9µM*,1.4µM*,5µM*,0.89µM*,7.1µM*
O=c1[nH]c(=S)[nH]c(O)c1N=Nc1ccc2c(c1)OCO2,u,u,2%,-17%,u,1%
O=C1N[C@@H](Cc2ccccc2)C(=O)N2CCC[C@@H]12,23,u,13%,i,-7%,-6%
COc1ccc(CN2C(=O)C(n3ccc4ccccc43)c3cccc(F)c32)cc1 (stereo not drawn),-72*,x,x,x,x,x
COc1ccc(N2CCN(C(=O)c3cccn4c(=O)c5ccc(Cl)cc5nc34)CC2)cc1,25,-4%[46.1 µM],x,-19%,x,-13%
CCOc1ccccc1CNC(=O)CN1C(=O)CCn2nc(-c3cn(C)c4ccccc34)cc21,1,u,x,-15%,x,2%
CCOc1ccc(-n2nc3c(SCCN4CCCC4)nnc(C)c3c2C)cc1,u,7%,10µM*,-28%,u,-17%
COc1ccccc1NS(=O)(=O)c1ccc(C)c(C(=O)NC2CCN(Cc3ccccc3)CC2)c1,-76*,u,2.2µM*,-25%,u,-19%
Cc1ccc(NC(=O)Cn2cc(C(=O)c3ccccc3)c3ccccc32)cc1,-91*,u,x,-11%,u,-13%
Cc1cc(C)c(-c2cc([C@H](C)ON=C[C@@H](C)[C@H](OCc3ccccc3)C(C)C)on2)c(C)c1,x,x,x,x,6%[14.2 µM],x
Cc1cc(N(CCCl)CCCl)ccc1C=Cc1ccncn1,u,u,u,u,4µM*,45%
CC(C)(CCl)C(=O)Nc1ccc(OC(F)(F)F)cc1,-19,-10%[46.1 µM],-9%,i,7%[46.1 µM],-14%
Cc1ccc(NC(=O)Cc2csc(C)n2)c(C)c1,-4,19%[46.1 µM],x,3%,28%[46.1 µM],-3%
Cc1nn(C)c(Oc2ccc(Cl)cc2)c1C(=O)Nc1ccc(F)cc1F,-60*,1%,10µM*,x,-20%,x
N#CC1=C(N)Oc2c(ccc3cccnc23)C1c1cccnc1 (stereo not drawn),-99*,u,3.5µM*,x,u,x
COc1ccc(Nc2cc3c(cn2)cc(-c2cnn(C)c2)n3Cc2ccccc2)cc1OC,-8,x,x,x,x,x
COc1ccc2c(/C=C/c3cc[n+](C)cc3)c[nH]c2c1,-99*,-15%,u,u,-28%,13%
COC(=O)c1ccc(N=C2S/C(=C\c3cc(C)n(-c4cccnc4)c3C)C(=O)N2C)cc1,0,u,3.5µM*,x,u,-18%
OC(c1ccc(F)cc1)c1nc(-c2ccc(Cl)cc2)cs1 (stereo not drawn),-66*,x,x,-27%,x,u
NC(=O)C(CCCCN1CCCCC1)(c1ccccc1)c1ccccc1,-27,11%,-11%,-3%,-4%,-8%
Cc1ccc(S(=O)(=O)N2CCN(c3ncnc4scc(-c5ccccc5)c34)CC2)cc1,0,11µM*,u,-18%,u,-10%
Cc1cc(NC(=O)c2ccc(NC(=O)CCS(=O)(=O)c3cccs3)cc2)ccc1Br,-27,u,x,-3%,u,-27%
COc1ccc2c(c1)c(C(C)=O)c(C)n2CCc1ccc(OC)c(OC)c1,-5,x,u,x,x,x
COc1ccc(NC(=O)c2ccc(CN(c3cc(Cl)ccc3C)S(=O)(=O)c3ccccc3)cc2)cc1OC,-18,-18%,5%,x,4.1µM*,x
